# Source: PubChem BioAssay (NCI)
# The panel holds about 83,000 compounds, 20% with a hit somewhere; the sample as a whole holds those more often.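 Assay: single dose, 48 h. Readout: percent growth (0 = no net growth; negative = cell death). Active: <10.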 Unmarked numbers belong to inactive results. Active and inactive are the calls of the source.
# How the values were obtained:
# Assay in all cases: NCI-60 one-dose screen, 48 h (100 = growth as untreated, 0 = no growth, -100 = all killed)
# Settings in all cases: 10 µM unless noted
# [1] = tested on: HCT-15 colon
# [2] = tested on: HT29 colon
# [3] = tested on: SNB-75 CNS
# [4] = tested on: SNB-19 CNS
# [5] = tested on: U251 CNS
# [6] = tested on: PC-3 prostate
# [7] = tested on: SK-MEL-5 melanoma
# [8] = tested on: UACC-62 melanoma
# [9] = tested on: LOX IMVI melanoma
# [10] = tested on: SK-MEL-28 melanoma
# [11] = tested on: SK-MEL-2 melanoma
# [12] = tested on: EKVX NSCLC
# [13] = tested on: SN12C renal
# [14] = tested on: UO-31 renal
# [15] = tested on: TK-10 renal
# [16] = tested on: ACHN renal
# [17] = tested on: CAKI-1 renal
# [18] = tested on: A498 renal
# [19] = tested on: CCRF-CEM leukemia
# [20] = tested on: MOLT-4 leukemia
SMILES,growth [1],growth [2],growth [3],growth [4] [%],growth [5],growth [6],growth [7],growth [8],growth [9],growth [10],growth [11],growth [12],growth [13],growth [14],growth [15],growth [16],growth [17],growth [18],growth [19],growth [20]
COc1ccc(Oc2nc(Nc3ccc(N4CCOCC4)cc3)ncc2NC(=O)Nc2cccc(OC)c2)cc1,84%,54.2%,80.1%,72,48.8%,48.4%,22.5%,46.8%,76.7%,61.4%,39.2%,84.6%,50.7%,75.8%,75.9%,68%,62.2%,66.3%,68.1%,40.4%
O=[N+]([O-])c1ccc(SSc2ccc([N+](=O)[O-])cc2Cl)c(Cl)c1,105%,98.2%,84%,99.5,89.6%,93.2%,95.5%,79.7%,77.3%,109%,104%,87.9%,93.4%,64.7%,105%,97.7%,87.7%,22.7%,98.9%,78.1%
O=C(Nc1cccc(-n2ccc3c(NC(=O)c4ccccc4)nccc32)c1)c1ccc(N2CCOCC2)c(C(F)(F)F)c1,14.1%,2.15% (active),-12.5% (active),43.3,15.5%,23.7%,-68.6% (active),40.1%,9.86% (active),32.8%,13.4%,45.5%,34%,5% (active),6.82% (active),24.2%,14.8%,21.9%,15.7%,17.4%
O=C(Cc1ccc([N+](=O)[O-])cc1)Oc1ccccc1,104%,104%,102%,103,107%,93.1%,105%,101%,107%,112%,102%,128%,106%,77%,104%,110%,117%,107%,99.3%,108%
CO[C@H](C(=O)[C@@H](O)[C@@H](C)O)[C@@H]1Cc2cc3cc(O[C@H]4C[C@@H](O[C@H]5C[C@@H](O)[C@H](O)C(C)O5)[C@H](O)C(C)O4)c(C)c(O)c3c(O)c2C(=O)[C@H]1O[C@H]1C[C@@H](O[C@H]2C[C@@H](O[C@H]3C[C@](C)(O)C(=O)C(C)O3)[C@@H](O)C(C)O2)[C@H](O)C(C)O1 (stereo not given in full),20.2%,-13.9% (active),-65.5% (active),10.8,2.98% (active),6.86% (active),-32.2% (active),-30.7% (active),-5.83% (active),-18.8% (active),-57.6% (active),0.189% (active),13.6%,-11.3% (active),-10.9% (active),2.84% (active),1.12% (active),-33% (active),10.3%,1.04% (active)
CCCCc1nc(Cl)c(C2CC(c3ccc(S(N)(=O)=O)cc3)=NN2c2ccc(C#N)cc2)[nH]1 (stereo not given),97%,100%,87.5%,84.9,76.7%,69.4%,78.3%,68%,86.6%,107%,91%,89.5%,83%,70.5%,100%,101%,67.6%,74.2%,86.8%,76.1%
CC(C)c1ccc(-c2cnc3nonc3n2)cc1,19.3%,29.8%,54.3%,40.7,65.9%,19.3%,32.5%,14.2%,26.1%,73.9%,76.4%,71.9%,26.2%,41.3%,47.5%,51.3%,60.7%,61.8%,1.81% (active),-12.1% (active)
CCOC(=O)C(Cc1ccccc1)n1c(O)c(/C=N/c2ncc(Cc3ccc(Cl)cc3Cl)s2)sc1=S (stereo not given),10.5%,-16.7% (active),22%,19.3,4.53% (active),-16.2% (active),-3.04% (active),-0.818% (active),21%,31.8%,-18.4% (active),10.8%,6.54% (active),3.67% (active),2.28% (active),3.38% (active),12.7%,-27.3% (active),2.77% (active),-7.05% (active)
O=C(N/N=C/c1ccccc1O)c1ccncc1,28.5%,42.7%,86.2%,66.6,39.2%,69.5%,75.5%,33.5%,50.8%,61.1%,55.9%,36.9%,78%,33.5%,57.7%,56.8%,41.3%,87.7%,29.1%,9.31% (active)
CCOC(=O)Cc1cc(Br)c(OCc2ccccc2)c(Br)c1,88.7%,99%,87.3%,97.9,90.2%,84.1%,104%,70.8%,87.6%,106%,94.8%,90.9%,88.9%,80.5%,96.8%,92%,77.2%,109%,95.4%,77.2%
CC(=O)NC1C(O[C@H]2C[C@H]3[C@@H]4CC=C5C[C@@H](O)CC[C@]5(C)[C@H]4CC[C@]3(C)[C@H]2[C@H](C)C(=O)CCC(C)C)OCC(O)C1O (stereo not given in full),30.5%,36.8%,37.8%,57.5,28%,26.5%,24.8%,-20.3% (active),27.2%,-14.3% (active),-15.9% (active),46.3%,89.6%,1.5% (active),60.4%,44.3%,30.2%,-20.3% (active),11.5%,-8.22% (active)
COc1cccc(N2CCN(c3ncnc4cc[nH]c34)CC2)c1,83%,73.2%,84%,66.2,66.9%,53%,-0.321% (active),58.8%,51.6%,80.8%,64.7%,50.1%,85.5%,65%,52.8%,59.6%,71.6%,41.3%,60.9%,29.6%
N#CCCn1cnc2c(N)ncnc21,98.3%,101%,93.8%,99.4,98.8%,94.2%,113%,96.7%,97.1%,107%,106%,104%,94.2%,116%,114%,94%,97%,112%,96.7%,92.1%
CC(C)c1cccc(C#N)c1,113%,104%,83.7%,99,94.8%,85.5%,92.3%,102%,95.3%,105%,120%,94%,97.3%,98.7%,121%,115%,98.9%,92.3%,90%,101%
CCOC(=O)C1C(=O)C=C(c2ccccc2)CC1c1sc(N(C)Cc2ccccc2)nc1Cl (stereo not given),94.3%,91.2%,89.1%,89.7,92.7%,76.4%,92.7%,61.4%,88.2%,109%,84.4%,87.9%,94.3%,76.1%,107%,95.3%,68.7%,107%,84%,71.1%
C=C1C(=O)O[C@H]2[C@H]1CC/C(COC(=O)NCc1c[nH]c3ccc(OC)cc13)=C\CC[C@@]1(C)O[C@@H]21,-26.1% (active),-53.2% (active),63.2%,64.4,9.85% (active),-2.65% (active),15.1%,-31.6% (active),-59.6% (active),-23.9% (active),35.9%,33.9%,10.9%,-85% (active),-40.3% (active),-10.7% (active),-2.21% (active),94.1%,-7.78% (active),2.7% (active)
